Source: PubChem BioAssay
Potency and affinity values are given separately. Records with an inconclusive call do not appear. Calls of active or inactive are those of the source. Unless noted, no rule for the calls is given here.

Experiments:
[1] = cytotoxicity in PAX8-dependent RMG-1 cells, dose response, cell-based, cherry-pick (AID 687029;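 active = signal drop whose fitted half-maximal concentration is at most twice the top valid dose, in every test run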;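 also: cells exposed to compound for 96 hours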)
[2] = cytotoxicity in IOSE-T80 ovarian epithelial cells, dose response, selectivity assay for PAX8 inhibitor project, cell-based, cherry-pick (AID 687032;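 active = fitted half-maximal concentration for viability loss no higher than twice the top valid dose, in every repeat run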;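 also: cells exposed to compound for 96 h before reading; 0% = neutral control wells and -100% = 2 µM mitoxantrone kill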)
[3] = inhibitors of CMV-promoter luciferase reporter, dose response, counter-screen for Pax8 inhibitor project, cell-based, HEK293, luminescence, dry powder (AID 743020;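 active = signal-lowering compounds whose fitted half-maximal concentration is at or below twice the top tested dose in every run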;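 also: HEK293 cells stably expressing the CMV luciferase reporter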)
[4] = non-specific cell cytotoxicity, dose response, cytotoxicity control for PAX8 inhibitor project, plate reader, dry powder samples (AID 743021)
[5] = NIH:OVCAR-3 ovarian cancer cell cytotoxicity, dose response, PAX8 inhibitor project, plate reader, dry powder samples (AID 743044); settings: max activity: at 35 µM, stronger effect = lower value unless noted
[6] = IOSE-T80 ovarian epithelial cell cytotoxicity, dose response, cytotoxicity control for PAX8 inhibitor project, plate reader, dry powder samples (AID 743045);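 also: 0% = neutral control median and -100% = positive control median; more negative values mean more cell killing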
[7] = A2780 ovarian cancer cell cytotoxicity, dose response, cytotoxicity control, plate reader, dry powder samples (AID 743046);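 also: 0% = neutral control wells and -100% = cytotoxic reference compound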
[8] = cytotoxicity in OVCAR8 ovarian cancer cells, dose response, PAX8 project, cell-based, plate reader, dry powder samples (AID 743197)

Measured: max activity

COc1ccc(NC(=O)N2CCCCN3[C@H](CO)[C@H](c4ccc(C#Cc5ccccc5)cc4)[C@H]3C2)cc1
inactive: [1] | [2] | [3] | [4] | [5] -17.7% | [6] | [7] | [8]

C[C@H]1CCCCO[C@H](CN(C)C(=O)NC2CCCCC2)[C@@H](C)CN([C@@H](C)CO)C(=O)c2cc(NC(=O)Nc3ccc(C(F)(F)F)cc3)ccc2O1
inactive: [1] | [2] | [3] | [4] | [5] -30.4% | [6] | [7]

N#C[C@@H]1[C@@H](c2ccc(-c3cccc(F)c3)cc2)[C@H](CO)N1C(=O)NC1CCCC1
inactive: [1] | [2] | [3] | [4] | [5] 15.7% [at 0.26 µM, stronger effect = lower value] | [7] | [8]

Cc1ccccc1-c1ccc([C@@H]2[C@@H](CO)N3CCCCN(C(=O)NC4CCCC4)C[C@H]23)cc1
inactive: [1] | [2] | [3] | [4] | [5] -4.19% [at 16 µM, stronger effect = lower value] | [6] | [7] | [8]

O=C(C[C@H]1CC[C@H]2[C@@H](COC[C@@H](O)CN2Cc2ccc3c(c2)OCO3)O1)Nc1ccc(-c2ccccc2)cc1
inactive: [1] | [2] | [3] | [4] | [5] 60.4% [at 2.1 µM, stronger effect = lower value] | [6] | [7] | [8]

C[C@@H]1CCCCO[C@@H](CN(C)Cc2ccc(Cl)c(Cl)c2)[C@H](C)CN([C@H](C)CO)C(=O)c2cc(NS(=O)(=O)c3ccc(Cl)cc3)ccc2O1
inactive: [1] | [2] | [3] | [4] | [5] -24.1% | [6] | [7]

C[C@H](CO)N1C[C@H](C)[C@@H](CN(C)Cc2ccc(Oc3ccccc3)cc2)Oc2ccc(NS(=O)(=O)c3ccc(F)cc3)cc2CC1=O
inactive: [1] | [2] | [3] | [4] | [5] -23.5% [at 4.2 µM, stronger effect = lower value] | [6] | [7]

COc1ccc(C#Cc2ccc([C@@H]3[C@H](CO)N4CCCCN(C(=O)Nc5ccc(F)cc5)C[C@@H]34)cc2)cc1
inactive: [1] | [2] | [3] | [4] | [5] -123% [at 30 µM, stronger effect = lower value] | [6]

C[C@H](CO)N1C[C@H](C)[C@H](CN(C)Cc2ccc(Cl)c(Cl)c2)OCCCC[C@H](C)Oc2ccc(NC(=O)Nc3ccc(C(F)(F)F)cc3)cc2C1=O
inactive: [1] | [2] | [3] | [4] | [5] 27.7% [at 2.1 µM, stronger effect = lower value] | [6] | [7]

C[C@@H]1CN([C@@H](C)CO)C(=O)c2cc(NC(=O)Cc3ccccc3)ccc2O[C@@H](C)CCCCO[C@@H]1CN(C)Cc1ccc(C(F)(F)F)cc1
inactive: [1] | [2] | [3] | [4] | [5] -8.58% | [6] | [7]

C[C@H](CO)N1C[C@H](C)[C@@H](CN(C)Cc2ccc(Cl)c(Cl)c2)Oc2ccc(NC(=O)Nc3ccc(C(F)(F)F)cc3)cc2CC1=O
inactive: [1] | [2] | [3] | [4] | [5] 17.7% [at 0.5 µM, stronger effect = lower value] | [6] | [7] | [8]

C[C@@H]1CCCCO[C@@H](CN(C)Cc2ccc(C(F)(F)F)cc2)[C@H](C)CN([C@H](C)CO)C(=O)c2cc(NC(=O)c3ccccc3)ccc2O1
inactive: [1] | [2] | [3] | [4] | [5] -25.3% | [6] | [8]

C[C@@H]1CN([C@@H](C)CO)C(=O)Cc2cc(NS(=O)(=O)c3ccc(Cl)cc3)ccc2O[C@H]1CN(C)Cc1ccc(Cl)c(Cl)c1
inactive: [1] | [2] | [3] | [4] | [5] 11% [at 16 µM, stronger effect = lower value] | [6] | [7] | [8]

Cc1ccc(S(=O)(=O)Nc2ccc3c(c2)C(=O)N([C@H](C)CO)C[C@@H](C)[C@H](CN(C)S(=O)(=O)c2ccc(C)cc2)OCCCC[C@H](C)O3)cc1
inactive: [1] | [2] | [3] | [4] | [5] 32.9% [at 0.26 µM, stronger effect = lower value] | [6] | [8]

C[C@H](CO)N1C[C@H](C)[C@H](CN(C)S(=O)(=O)c2ccc(F)cc2)OCCCC[C@H](C)Oc2ccc(NS(=O)(=O)c3ccc(Cl)cc3)cc2C1=O
inactive: [1] | [2] | [3] | [4] | [5] -16.9% [at 4.2 µM, stronger effect = lower value] | [6] | [8]

Cc1cccc(S(=O)(=O)N2CC[C@@H]3[C@H](CO)N(C)c4ccc(C#Cc5ccc(F)cc5)cc4[C@@H]32)c1
inactive: [1] | [2] | [3] | [4] | [5] -16.3% [at 30 µM, stronger effect = lower value] | [6] | [7]

C[C@@H]1CN([C@H](C)CO)C(=O)c2cc(NC(=O)Nc3ccc4c(c3)OCO4)ccc2O[C@@H](C)CCCCO[C@H]1CN(C)Cc1ccc(C(F)(F)F)cc1
inactive: [1] | [2] | [3] | [4] | [6]

O=C(C[C@@H]1CC[C@@H]2[C@H](COC[C@H](O)CN2Cc2ccc3c(c2)OCO3)O1)Nc1ccc(-c2ccccc2)cc1
inactive: [1] | [2] | [3] | [4] | [5] 25.3% [at 0.5 µM, stronger effect = lower value] | [6] | [7] | [8]

N#C[C@@H]1[C@@H](c2ccc(-c3ccccc3F)cc2)[C@@H](CO)N1C(=O)C1CCC1
inactive: [1] | [2] | [3] | [4] | [5] -15.9% | [6] | [7] | [8]

C[C@@H]1CCCCO[C@@H](CN(C)Cc2ccc(C(F)(F)F)cc2)[C@H](C)CN([C@H](C)CO)C(=O)c2cc(NS(=O)(=O)c3ccccc3)ccc2O1
inactive: [1] | [2] | [3] | [4] | [5] -29.5% | [6] | [7]

C[C@H]1CN([C@@H](C)CO)C(=O)c2c(c3ccccc3n2C)-c2ccccc2CO[C@@H]1CN(C)Cc1cccc(C(F)(F)F)c1
inactive: [1] | [2] | [3] | [4] | [5] 14.4% [at 0.26 µM, stronger effect = lower value] | [6] | [7]

C[C@H](O)C#Cc1cnc2c(c1)C(=O)N([C@H](C)CO)C[C@@H](C)[C@@H](CN(C)Cc1ccc(-c3ccccc3)cc1)O2
inactive: [1] | [2] | [3] | [4] | [5] 29.8% [at 2.1 µM, stronger effect = lower value] | [6] | [7] | [8]

C[C@H]1CCCCO[C@H](CN(C)C(=O)Nc2ccc(C(F)(F)F)cc2)[C@@H](C)CN([C@@H](C)CO)C(=O)c2cc(NS(=O)(=O)c3ccccc3)ccc2O1
inactive: [1] | [2] | [3] | [4] | [5] -16.1% [at 8 µM, stronger effect = lower value] | [6] | [7]

C[C@H]1CCCCO[C@H](CN(C)C(=O)Nc2cccc3ccccc23)[C@@H](C)CN([C@@H](C)CO)C(=O)c2cc(NS(=O)(=O)c3ccc(F)cc3)ccc2O1
inactive: [1] | [2] | [3] | [4] | [5] 28.1% [at 0.5 µM, stronger effect = lower value] | [6] | [7]

Cc1ccc(S(=O)(=O)N2CC[C@@H]3[C@H](CO)N(C)c4ccc(-c5ccc(C#N)cc5)cc4[C@@H]32)cc1
inactive: [1] | [2] | [3] | [4] | [5] 67.4% [at 2.1 µM, stronger effect = lower value] | [6] | [7]

C[C@@H]1CCCCO[C@@H](CN(C)Cc2ccc(C(F)(F)F)cc2)[C@H](C)CN([C@@H](C)CO)C(=O)c2cc(NS(=O)(=O)c3ccc(F)cc3)ccc2O1
inactive: [1] | [2] | [3] | [4] | [5] -6.08% | [6] | [7]

COc1cccc(-c2ccc([C@H]3[C@@H](CO)N(C(=O)c4ccccn4)[C@H]3C#N)cc2)c1
inactive: [1] | [2] | [3] | [4] | [5] -40.2% | [6] | [7]

CN(C[C@H]1N[C@@H](CO)[C@@H]1c1ccc(-c2cccc(F)c2)cc1)S(C)(=O)=O
inactive: [1] | [2] | [3] | [4] | [5] 23.7% [at 8 µM, stronger effect = lower value] | [6] | [7]

O=C(C[C@@H]1CC[C@@H]2[C@H](COC[C@H](O)CN2S(=O)(=O)c2ccccc2Cl)O1)N1CCC(Cc2ccccc2)CC1
inactive: [1] | [2] | [3] | [4] | [5] -15.3% | [7]

C[C@@H]1CCCCO[C@H](CN(C)S(=O)(=O)c2cccs2)[C@@H](C)CN([C@@H](C)CO)C(=O)c2cc(NC(=O)Nc3ccc(C(F)(F)F)cc3)ccc2O1
inactive: [1] | [2] | [3] | [4] | [5] -21.9% | [6] | [7] | [8]

O=C(C[C@H]1CC[C@@H]2[C@H](COC[C@H](O)CN2S(=O)(=O)c2cccc(F)c2)O1)Nc1ccc(-c2ccccc2)cc1
inactive: [1] | [2] | [3] | [4] | [5] 27.1% [at 0.5 µM, stronger effect = lower value] | [6] | [7]

C[C@@H]1CN([C@H](C)CO)C(=O)c2cc(NS(=O)(=O)c3ccccc3)ccc2O[C@@H](C)CCCCO[C@@H]1CN(C)Cc1ccc(Cl)c(Cl)c1
inactive: [1] | [2] | [3] | [4] | [5] -20% [at 9 µM, stronger effect = lower value] | [6] | [7]

C[C@@H]1CN([C@H](C)CO)C(=O)c2cc(NC(=O)Nc3ccc(F)cc3)ccc2O[C@@H](C)CCCCO[C@H]1CN(C)C(=O)C1CCCCC1
inactive: [1] | [2] | [3] | [4] | [5] 11.9% [at 16 µM, stronger effect = lower value] | [6] | [8]

C[C@@H]1CN([C@@H](C)CO)C(=O)Cc2cc(NC(=O)C3CCCCC3)ccc2O[C@H]1CN(C)Cc1ccc(Cl)c(Cl)c1
inactive: [1] | [2] | [3] | [4] | [5] -14.6% [at 8 µM, stronger effect = lower value] | [6] | [7] | [8]
